Test results taken from PubChem BioAssay (EPA / NIEHS).
Where “and” joins values, the source holds several entries; their conditions need not be identical. Equal values may be shown once. Calls of active or inactive are those of the source. The calls were made as follows: active = hit-call score of the fitted dose curve at least 0.9, where 1 is the maximum; inactive = score below 0.9.

Target: Cellular tumor antigen p53 (Homo sapiens) (UniProt P04637)
Assay: ATG_p53_CIS: Attagene CIS-FACTORIAL HepG2 Assay for human p53 Transcription Factor (AID 2282994)
Details: HepG2 p53 cis-element reporter, Attagene mRNA; actives raise or lower the signal
Method: ATG_CIS is a cell-based, multiplexed-readout assay that uses HepG2, a human liver cell line, with measurements taken at 24 hours after chemical dosing in a 24-well plate.ATG_p53_CIS is one of 52 assay component(s) measured or calculated from the ATG_CIS assay. It is designed to make measurements of mRNA induction, a form of inducible reporter, as detected with fluorescence intensity signals by Reverse transcription polymerase chain reaction (RT-PCR) and Capillary electrophoresis technology.Data from the assay component ATG_p53_CIS was analyzed into 1 assay endpoint. This assay endpoint, ATG_p53_CIS, was analyzed with bidirectional fitting relative to DMSO as the negative control and baseline of activity. Using a type of inducible reporter, measures of mRNA for gain or loss-of-signal activity can be used to understand the reporter gene at the transcription factor-level as they relate to the gene TP53. Furthermore, this assay endpoint can be referred to as a primary readout, because this assay has produced multiple assay endpoints where this one serves a reporter gene function. To generalize the intended target to other relatable targets, this assay endpoint is annotated to the dna binding intended target family, where the subfamily is tumor suppressor.
Human liver HepG2 cells are transiently transfected with multiple reporter transcription units (MRTUs) in 6-well plates using FuGene 6 reagent (Roche; 3 ml FuGene/1 mg DNA). The MRTU constructs are regulated by a cis-regulating element (promoter). […] A major difference between the CIS and TRANS system is that in CIS activities of endogenous TFs are measured, whereas the TRANS assay evaluates changes in activities of exogenous, chimeric NR-Gal4 proteins. […] At the end of 24 hour incubation, total RNA was isolated using TriZol reagent (Invitrogen). The isolated RNA is then reverse-transcribed using oligo(dT) primer and Mo-MLV reverse transcriptase (Invitrogen) with DNAse I (Ambion) treatment for 30 min. The one-tenth of the produced cDNA was amplified by PCR using Taq DNA polymerase (Invitrogen) and two reporter sequence-specific primers. The PCR products were fluorescently labeled by primer extension with 6-arboxyfluorescein (6-FAM) 5'-labeled reporter sequence-specific primer (2 min at 95 C, 20 s at 68 C and 10 min at 72 C) and these products were digested with 5U of HpaI (New England Biolabs) for 2h at 37 C. The fragments were purified using Qiaquick PCR columns (Qiagen), analyzed on an ABI 3130xL genetic analyzer (Applied Biosystems) with peak positions identified by using a set of X-rhodamine (ROX)-labeled MapMarker1000 molecular weight standards (BioVentures). The raw capillary electrophoresis data was processed using Attagraph software (Attagene).

Cellular tumor antigen p53 (Homo sapiens), sequence (P04637 whole entry, looked up): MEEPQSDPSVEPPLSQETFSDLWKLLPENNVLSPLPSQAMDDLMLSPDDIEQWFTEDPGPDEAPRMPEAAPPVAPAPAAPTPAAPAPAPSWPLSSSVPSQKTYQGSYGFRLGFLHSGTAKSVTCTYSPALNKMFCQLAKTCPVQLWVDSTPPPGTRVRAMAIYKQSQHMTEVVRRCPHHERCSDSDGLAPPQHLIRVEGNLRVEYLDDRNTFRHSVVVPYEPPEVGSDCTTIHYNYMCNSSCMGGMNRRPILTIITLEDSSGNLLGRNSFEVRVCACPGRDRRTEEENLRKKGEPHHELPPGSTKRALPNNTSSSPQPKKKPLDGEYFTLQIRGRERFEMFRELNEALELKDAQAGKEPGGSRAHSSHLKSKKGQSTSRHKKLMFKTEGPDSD

| SMILES | AC50 | outcome |
| --- | --- | --- |
| OC(Cc1ccccc1Cl)(Cn1[nH]cnc1=S)C1(Cl)CC1 (stereo not given) | 75.7 µM (active) | – |
| O=S(=O)(F)C(F)(F)C(F)(F)C(F)(F)C(F)(F)F | – | inactive |
| C[C@H]1C(=O)O[C@@H]2CCN3CC=C(COC(=O)[C@](C)(O)[C@]1(C)O)[C@H]23 | – | inactive |
| Nc1c(Oc2ccccc2)cc(O)c2c1C(=O)c1ccccc1C2=O | – | inactive |
| NC(=O)CCl | – | inactive |
| Cc1ccccc1OP(=O)(Oc1ccccc1C)Oc1ccccc1C | – | inactive |
| CCCCC(CC)C(=O)Cl (stereo not given) | – | inactive |
| O=C(CCl)Nc1ccccc1 | 7.86 µM (active) | – |
| O=[N+]([O-])c1ccc(Nc2ccccc2)cc1 | – | inactive |
| O=[N+]([O-])c1cc([As](=O)(O)O)ccc1O | – | inactive |
| CC(C)(C1CCC(O)CC1)C1CCC(O)CC1 (stereo not given) | – | inactive |
| Nc1nc(N)nc(Cl)n1 | – | inactive |
| CCC(C)(C#N)N=NC(C)(C#N)CC (stereo not given) | – | inactive |
| CC(C)(COCC1CO1)COCC1CO1 (stereo not given) | – | inactive |
| O=C(Nc1ccc(Br)cc1)c1cc(Br)cc(Br)c1O | 100 µM (active) | – |
| O=c1oc2ccccc2c(O)c1C(CC(O)c1ccc(-c2ccc(Br)cc2)cc1)c1ccccc1 (stereo not given) | 53.2 µM (active) and 21.3 µM (active) | – |
| CC(=Cc1ccccc1)[N+](=O)[O-] | 18 µM (active) | – |
| CN(C)[C@@H]1C(=O)C(C(N)=O)=C(O)[C@@]2(O)C(=O)C3=C(O)c4c(O)ccc(Cl)c4[C@@](C)(O)[C@H]3C[C@@H]12 | – | inactive |
| C=CC(F)(C(F)(F)F)C(F)(F)C(F)(F)F (stereo not given) | – | inactive |
| C=CCOC(F)(C(F)(F)F)C(F)(F)F | – | inactive |

| SMILES | AC50 | outcome |
| --- | --- | --- |
| O=C(CCl)NCO | – | inactive |
| C[CH2][Hg][S]c1ccccc1C(=O)O | – | inactive |
| BrCC(Br)c1ccccc1 (stereo not given) | – | inactive |
| Nc1ccc(Br)cc1 | – | inactive |
| CCOC(=O)c1ccccc1S(=O)(=O)NC(=O)Nc1nc(Cl)cc(OC)n1 | – | inactive |
| O=[N+]([O-])c1ccc(Cl)c([N+](=O)[O-])c1 | – | inactive |
| c1csc(-c2ccc(-c3cccs3)s2)c1 | – | inactive |
| CC(C=O)Cc1ccc2c(c1)OCO2 (stereo not given) | – | inactive |
| O=[N+]([O-])c1c2ccccc2cc2ccccc12 | – | inactive |
| N#Cc1ccncc1 | – | inactive |
| COCCl | – | inactive |
| CC1(C)[C@H](/C=C2\CCSC2=O)[C@@H]1C(=O)OCc1coc(Cc2ccccc2)c1 | – | inactive |
| CS(=O)(=O)c1ccc(C(=O)C2C(=O)CCCC2=O)c(Cl)c1COCC(F)(F)F | – | inactive |
| Nc1ccc(-c2ccccc2)cc1 | – | inactive |
| CC(C)CC(C)(c1ccc(O)cc1)c1ccc(O)cc1 | 11.1 µM (active) | – |
| C=CCCl | – | inactive |
| OC(Cc1ccccc1Cl)(Cn1cncn1)C1(Cl)CC1 (stereo not given) | 30 µM (active) | – |
| N#Cc1ccc(Cl)cc1 | – | inactive |
| C=C(C)[C@@H]1CC=C(C=O)CC1 | – | inactive |
| OC[P+](CO)(CO)CO | – | inactive |
